Experimental data as given in PubChem BioAssay (NCI).
Compounds without any hit were thinned out: in the full panel of roughly 79,000, 15% have a hit. A number with no mark means an inactive call. Activity calls are given as the source filed them. No stated cut-off is given here; in the data, active means growth inhibition above about 70%; inactive means the rest.

Experiments:
[1] = NCI Yeast Anticancer Drug Screen. Data for the rad50 strain (AID 155);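 further: 0% = growth of vehicle-only cultures of the same strain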; conditions: S. cerevisiae rad50 strain growth inhibition; at 50.0 µM; active compounds read high
Summary of the method: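 Yeast carrying a defined DNA repair defect were exposed to test compounds, and growth was compared with vehicle-treated controls to give percent inhibition.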

[2] = NCI Yeast Anticancer Drug Screen. Data for the mec2-1 strain (AID 157); conditions: S. cerevisiae mec2-1 strain, at 50.0 µM, active compounds read high
Summary of the method: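 Mutant yeast (mec2-1) grown with compound; growth inhibition relative to vehicle control reported.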

[3] = NCI Yeast Anticancer Drug Screen. Data for the sgs1 mgt1 strain (AID 161);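 further: 0% = growth of cultures given vehicle only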; conditions: S. cerevisiae sgs1 mgt1 strain, at 50.0 µM, active compounds read high
Summary of the method: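 Growth of a repair-deficient yeast mutant was monitored after compound treatment and expressed as inhibition relative to vehicle-treated cultures.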

[4] = NCI Yeast Anticancer Drug Screen. Data for the cln2 rad14 strain (AID 165);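 further: 0% = growth equal to vehicle treated cultures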; conditions: S. cerevisiae cln2 rad14 strain, at 50.0 µM, active compounds read high
Summary of the method: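 Readout is yeast growth inhibition versus vehicle-treated controls, using a strain with cln2 and rad14 alterations exposed to compound.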

[5] = NCI Yeast Anticancer Drug Screen. Data for the bub3 strain (AID 167); conditions: S. cerevisiae bub3 mutant strain, at 50.0 µM, active compounds read high
Summary of the method: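 Compounds were applied to a genetically altered yeast strain carrying a cell-cycle control defect. Growth inhibition was scored against vehicle-treated controls.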

[6] = NCI Yeast Anticancer Drug Screen. Data for the mlh1 rad18 strain (AID 175); conditions: S. cerevisiae mlh1 rad18 strain growth inhibition; at 50.0 µM; active compounds read high
Summary of the method: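 Genetically defined yeast (DNA repair-deficient) exposed to compounds; growth inhibition determined relative to vehicle.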

Row | Structure (SMILES) | growth inhibition [1] | growth inhibition [2] | growth inhibition [3] | growth inhibition [4] | growth inhibition [5] | growth inhibition [6]
1 | N#CC(C(=O)C(=O)Nc1cccc(C(F)(F)F)c1)c1cccc(Cl)c1 (stereo unspecified) | 19.1% | 11.4% | 14.8% | 12.2% | 19.6% | 28.9%
2 | O=[N+]([O-])c1ccc(OC2CC3C4C=CC3C2C4)c([N+](=O)[O-])c1 (stereo unspecified) | -27.9% | -17.1% | -5.45% | 20.8% | -9.6% | -24.6%
3 | O=P(NC1CCCCC1)(NC1CCCCC1)NC1CCCCC1 | 19.1% | -1.75% | -0.75% | 12.1% | 12.8% | 14.2%
4 | O=C1c2ccccc2C(=O)N1NC1=NCCN1 | -12.6% | -13.3% | -13.1% | 11.8% | 5.5% | -1.8%
5 | CC(=O)NC(Cc1ccccc1)C(=O)NN (stereo unspecified) | 7.15% | -8.3% | -11.2% | -0.35% | -6.55% | -22.3%
6 | COc1ccc(CCC2(C)OCCCO2)cc1 | 9.75% | -0.65% | -0.85% | -6.75% | -5.8% | 17.4%
7 | CC/C(N)=N\OC(=O)c1ccccc1 | 14.3% | -4.75% | -4.45% | -44.4% | 2.8% | -5%
8 | COc1cc(NS(=O)(=O)c2ccc(C)cc2)c2c(c1N)C(=O)c1ccccc1C2=O | -3.4% | -8.15% | -4.1% | 5.35% | 5.55% | -1.05%
9 | OC(CCNC12CC3CC(CC(C3)C1)C2)c1ccccc1 (stereo unspecified) | 29.8% | 22.4% | 59.2% | 50.5% | 33.4% | 53.6%
10 | S=C(Cl)Sc1ccc(-c2ccc(SC(=S)Cl)cc2)cc1 | 2.7% | -2.5% | -10.4% | -5.6% | 6.1% | -7.9%
11 | C=C1C(=O)OC2CCC(O)C12 (stereo unspecified) | 6.95% | 5.15% | 1.2% | -30.6% | -1.2% | 11.7%
12 | CC1(C)OCC(C(OC(=O)c2ccc([N+](=O)[O-])cc2)C(OC(=O)c2ccc([N+](=O)[O-])cc2)C2COC(C)(C)O2)O1 (stereo unspecified) | 24.6% | 4.25% | -5.3% | 41.2% | 2.9% | 20.4%
13 | Nc1ccc(N=Nc2ccc(C(=O)O)cc2)cc1 | -32.9% | -48% | 18.1% | 3% | -26.4% | -7.6%
14 | Cc1ccccc1NC(=O)CC(=O)NNC(Sc1ccccc1)c1cc(N=Nc2ccc(Br)cc2)ccc1O (stereo unspecified) | 19.3% | 14.1% | 27.1% | -3.95% | 17.9% | 18.9%
15 | C=C(C)c1nc(C#N)c(N)o1 | 33% | 5.6% | -13.4% | 4.5% | -37.8% | -33.4%
16 | O=[N+]([O-])c1ccc(C(O)C(c2ccccc2)S(=O)(=O)N2CCCCC2)cc1 (stereo unspecified) | 40.6% | -2.75% | 17.1% | -31.9% | -0.5% | 24.9%
17 | Cc1c(C)n2c(=O)n(-c3ccccc3)c(=O)n2c1=O | -38% | -27.1% | -5.55% | -27.2% | -7.75% | -1.85%
18 | O=C(c1ccc(Cl)cc1)c1onc(-c2ccccc2)c1-c1ccccc1 | -13.6% | 0% | -0.3% | -43.9% | -9.2% | -3.05%
19 | COC1OCCCO1 | -12.6% | 11.6% | -6.45% | -6.75% | -0.1% | -12.5%
20 | COC(=O)Nc1nc2ccc(-n3c(C)nc4ccccc4c3=O)cc2[nH]1 | 10.8% | -0.45% | 6.35% | 8.5% | 4.95% | 15.8%
21 | CCCCOP(=O)(Cc1ccc(Cl)cc1Cl)OCCCC | 99.5% (active) | 99.7% (active) | 99.5% (active) | 99% (active) | 99.4% (active) | 99.5% (active)

Row | Structure (SMILES) | growth inhibition [1] | growth inhibition [2] | growth inhibition [3] | growth inhibition [4] | growth inhibition [5] | growth inhibition [6]
22 | O=C1C=CC(CCCCCn2ccc(=O)[nH]c2=O)C(=O)N1 (stereo unspecified) | -8.25% | 3.15% | 14.7% | 13.8% | -6.6% | -0.25%
23 | O=S(=O)(Cc1ccccc1)c1ncc(Cl)cn1 | 8.9% | 6.65% | 13.2% | -5.55% | 16.9% | 16.4%
24 | CNC(=O)NS(=O)(=O)c1cccc([N+](=O)[O-])c1 | -0.3% | 5.35% | -8.3% | 1.9% | -21.6% | -17.3%
25 | Cc1nc(C(=O)N=C(N)N)c(N)nc1-c1ccccc1 | -22.6% | -4.3% | -7.7% | -28.2% | -4.8% | -4%
26 | Cc1c(O)c(=O)ccn1CCN | 5.65% | -8.35% | 2.6% | -34% | -9.7% | 5.8%
27 | CCCN(CCC#N)C(=S)Nc1ccc(C)c(C)c1 | -13.1% | -54.7% | -3.1% | -7.5% | -41.6% | -27.9%
28 | CCOC(=O)c1nc2ccc(C(F)(F)F)cc2nc1NCc1ccc(OC)c(OC)c1 | 5.7% | 6.65% | -28% | -13.1% | -23.5% | -24.8%
29 | Cc1ncc(C(=O)O)c(CO)c1N | 7.45% | -15.9% | -14.8% | 13.3% | -18.4% | 4.8%
30 | CC(C)(C)Oc1cc(F)c(C(C)(C)C)cc1C(C)(C)C | -4% | -7.4% | -2.4% | 8.75% | 0.05% | 10.7%
31 | CCO/C=C1/N=C(c2ccc3ccccc3c2)OC1=O | 35.9% | 9.8% | 13.3% | -23.7% | -32.2% | 14%
32 | Cc1ccc2ccccc2[n+]1CC(=O)c1ccc([N+](=O)[O-])cc1 | -16.8% | -30.8% | -9.3% | 9.95% | -11.2% | -12.4%
33 | N#CC(=O)Nc1ccc(F)cc1 | -58.3% | -2.35% | -6.15% | -8% | 1.9% | 3.2%
34 | OC1C(O)C2CC1C1C2C2(Cl)CC1(Cl)C(Cl)=C2Cl (stereo unspecified) | 7.6% | -1.55% | 1.5% | -1.35% | -6.1% | 14.3%
35 | O=C1OC(/C=C/c2ccccc2)=NC/1=C\C=C\c1ccccc1 | 24.1% | 14.8% | 14.9% | 14.2% | 6.15% | -1.65%
36 | Cc1nn(C)c(NC(=O)c2ccccc2O)c1SC#N | 43.3% | -5.35% | 16.7% | 28.2% | 35.2% | 10.4%
37 | CCOC(=O)C(C(=O)OCC)=c1sc(=C(C(=O)OCC)C(=O)OCC)s1 | 20.2% | 7.8% | 17.1% | 5.05% | -2.5% | 9.3%
38 | CCn1c(=O)ccc2ccc(N(CCO)CCO)nc21 | -19.9% | 8.3% | -0.15% | -3.6% | -9% | 10.1%
39 | CC(C)OC(=O)CC#N | -4.55% | -9.55% | -7.7% | -28.7% | 0.6% | 14.8%
40 | c1ccc(SC2(Sc3ccccc3)CCCC2)cc1 | -9.15% | -22.1% | -12.2% | -0.5% | -24.6% | -17.4%
41 | CSCNC(=O)Nc1ccccc1 | 30.4% | 33.9% | 19.1% | 0.25% | 15% | 8.9%
